Data on 13 compounds can be found in PubChem BioAssay (NCI).

What all share (experiment): NCI-60 one-dose screen, 48 h (100 = growth as untreated, 0 = no growth, -100 = all killed)
The subject of one experiment is OVCAR-8 ovarian. To be noted: 10 µM unless noted.
A further experiment concerns OVCAR-5 ovarian. To be noted: 10 µM unless noted.
A further experiment relates to OVCAR-4 ovarian. To be noted: 10 µM unless noted.
The next experiment relates to IGROV1 ovarian. Particulars: 10 µM unless noted.
For a further experiment, the system named is OVCAR-3 ovarian. To be noted: 10 µM unless noted.
The subject of a further experiment is HS 578T breast. Particulars: 10 µM unless noted.
The test system of another experiment is NCI/ADR-RES ovarian. To be noted: 10 µM unless noted.
The subject of another experiment is T-47D breast. To be noted: 10 µM unless noted.
The test system of another experiment is BT-549 breast. Particulars: 10 µM unless noted.
A further experiment concerns MDA-MB-435 melanoma. Particulars: 10 µM unless noted.
The subject of a further experiment is SW-620 colon. To be noted: 10 µM unless noted.
A further experiment concerns MCF7 breast. Particulars: 10 µM.
The test system of another experiment is HCT-116 colon. Particulars: 10 µM unless noted.
For another experiment, the system named is HCC-2998 colon. To be noted: 10 µM unless noted.
For the next experiment, the system named is KM12 colon. Particulars: 10 µM unless noted.
In a further experiment the test system is SK-OV-3 ovarian. Particulars: 10 µM unless noted.

This is part of a sample that, as a whole, favours compounds with a hit. Of some 83,000 tested, about 20% had one in any assay.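 Single-concentration screen, 48 h exposure, 96-well plates. Endpoint: percent growth. Below 10 = active.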 Unmarked numbers belong to inactive results. Activity calls are given as the source filed them.

`CN1C(=O)N(C)C2(c3ccccc3)n3c(s/c(=C\c4ccccc4)c3=O)=NNC12c1ccccc1` (stereo not drawn): the growth is 96.8% in the experiment on OVCAR-8 ovarian; 99.9% in the experiment on OVCAR-5 ovarian; 100% with OVCAR-4 ovarian; 97.9% with IGROV1 ovarian; 103% in the experiment on OVCAR-3 ovarian; 102% with HS 578T breast. Also, the growth is 88.3% with NCI/ADR-RES ovarian; 81.9% with T-47D breast; 105% in the experiment with BT-549 breast; 98.1% with MDA-MB-435 melanoma; 88.6% in the experiment with SW-620 colon; 85.6% in the experiment with MCF7 breast. The growth in the experiment on HCT-116 colon is 88.3%; in the experiment with HCC-2998 colon, 110%; with KM12 colon, 88.2%.
As for `O=C1NC(=S)NC(=O)C1=Cc1cn(Cc2cn(Cc3cccc4ccccc34)nn2)c2ccccc12`, the growth with OVCAR-8 ovarian is 102%; in the experiment with OVCAR-5 ovarian, 89.6%; in the experiment with OVCAR-4 ovarian, 92.2%; in the experiment with IGROV1 ovarian, 82.6%; in the experiment with OVCAR-3 ovarian, 102%; with HS 578T breast, 81.9%. Further, the growth in the experiment on NCI/ADR-RES ovarian is 96.5%; in the experiment on T-47D breast it was 105%; in the experiment with BT-549 breast it was 101%; in the experiment on MDA-MB-435 melanoma, 94.8%; in the experiment on SW-620 colon, 93.4%; in the experiment on MCF7 breast, 95.4%. Also, the values for the growth in the experiment on HCT-116 colon, in the experiment with HCC-2998 colon and in the experiment with KM12 colon were 106%, 100% and 97.2%, respectively.
As for `CN1C(=O)N(C)C2C1NN=c1s/c(=C\c3c[nH]c4ccccc34)c(=O)n12` (stereo not drawn), the growth in the experiment on OVCAR-8 ovarian is 24.1%; in the experiment on OVCAR-5 ovarian it was 42.7%; in the experiment with IGROV1 ovarian it was 18.7%; in the experiment on OVCAR-3 ovarian, 8.1% (active); with HS 578T breast it was 18.7%; in the experiment with NCI/ADR-RES ovarian, 15.6%. Besides, the growth in the experiment on T-47D breast is 82.6%; in the experiment on BT-549 breast it was 12.3%; in the experiment with MDA-MB-435 melanoma, 102%; with SW-620 colon, 28.6%; in the experiment on MCF7 breast it was 16%; with HCT-116 colon it was 5.95% (active). Further, the growth with HCC-2998 colon was 27.3%; in the experiment with KM12 colon it was 4.61% (active).
As for `CN1C(=O)N(C)C2C1NN=c1s/c(=C\c3ccc([N+](=O)[O-])cc3)c(=O)n12` (stereo not drawn), the growth was 81.1% in the experiment on OVCAR-8 ovarian; 86.1% in the experiment on OVCAR-5 ovarian; 82.2% in the experiment with OVCAR-4 ovarian; 57.4% in the experiment with IGROV1 ovarian; 67.5% with HS 578T breast; 61.5% in the experiment on NCI/ADR-RES ovarian. Further, the growth with T-47D breast is 66.5%; in the experiment with BT-549 breast, 60.5%; in the experiment on MDA-MB-435 melanoma, 6.25% (active); with SW-620 colon, 37.8%; with MCF7 breast it was 26%; in the experiment on HCT-116 colon it was 37.6%. For the same compound, the growth in the experiment on HCC-2998 colon is 84.9%; in the experiment with KM12 colon it was 35.5%.
Turning to `O=C(CN1C=NC2C(N3CCOCC3)=NC=NC21)c1cccc2ccccc12` (stereo not drawn), the growth in the experiment with OVCAR-8 ovarian was 97%; in the experiment with OVCAR-5 ovarian, 92%; with OVCAR-4 ovarian it was 97.1%; with IGROV1 ovarian it was 90.8%; in the experiment on OVCAR-3 ovarian, 101%; with HS 578T breast, 102%. Also, the growth in the experiment on NCI/ADR-RES ovarian was 104%; in the experiment with T-47D breast, 90.7%; with MDA-MB-435 melanoma it was 99.3%; in the experiment with SW-620 colon, 96%; in the experiment on MCF7 breast it was 89.3%; in the experiment on HCT-116 colon, 102%. Further, the growth with HCC-2998 colon is 120%; in the experiment with KM12 colon it was 102%.
Regarding `CCOC(=O)C(CC(=O)O)=C(C(=O)OCC)C(=O)OCC`, the growth was 99.9% in the experiment on OVCAR-8 ovarian; 109% with OVCAR-5 ovarian; 111% in the experiment with IGROV1 ovarian; 111% with OVCAR-3 ovarian; 107% in the experiment with HS 578T breast; 112% in the experiment with NCI/ADR-RES ovarian. For the same compound, the growth in the experiment on T-47D breast is 100%; with MDA-MB-435 melanoma, 103%; in the experiment on SW-620 colon, 105%; with MCF7 breast, 92%; with HCT-116 colon it was 99.8%; with HCC-2998 colon it was 104%. Also, in the experiment with KM12 colon, the growth is 103%.
In the case of `Cc1ccc(N=NC2C(=O)N(c3ccc(Cl)cc3)N(c3ccc(Cl)cc3)C2=O)cc1`, the growth is 98.2% in the experiment on OVCAR-8 ovarian; 99.8% with OVCAR-5 ovarian; 102% in the experiment with OVCAR-4 ovarian; 95.8% in the experiment on IGROV1 ovarian; 93.3% with OVCAR-3 ovarian; 102% in the experiment with HS 578T breast. In addition, the growth in the experiment on NCI/ADR-RES ovarian was 98.9%; in the experiment with T-47D breast it was 83.2%; in the experiment on BT-549 breast it was 95.2%; with MDA-MB-435 melanoma, 103%; with SW-620 colon it was 96.4%; in the experiment with MCF7 breast, 85.5%. Also, the growth with HCT-116 colon was 97.2%; in the experiment on HCC-2998 colon it was 109%; in the experiment on KM12 colon, 90.3%.
Take `CC(C)C[C@H](C(=O)N[C@@H](C)C(N)=O)N1CC=CCN(O)S1(=O)=O`: the growth in the experiment on OVCAR-5 ovarian is 99.3% [5 µM]; in the experiment with OVCAR-4 ovarian, 106% [5 µM]; in the experiment with SK-OV-3 ovarian, 108% [5 µM]; in the experiment on IGROV1 ovarian, 120% [5 µM]; in the experiment on OVCAR-3 ovarian it was 110% [5 µM]; in the experiment with HS 578T breast it was 110% [5 µM]. Also, the growth in the experiment with NCI/ADR-RES ovarian was 105% [5 µM]; in the experiment on T-47D breast, 103% [5 µM]; in the experiment on MDA-MB-435 melanoma, 119% [5 µM]; in the experiment with SW-620 colon, 103% [5 µM]; in the experiment on HCT-116 colon it was 109% [5 µM]; in the experiment with HCC-2998 colon, 110% [5 µM]. In the experiment on KM12 colon, the growth is 109% [5 µM].
On to `NC1(N2SC(S)=C3CCCC=C32)CCCCC1`, for which the growth in the experiment with OVCAR-8 ovarian was 107%; with OVCAR-5 ovarian, 104%; in the experiment with OVCAR-4 ovarian, 107%; in the experiment on SK-OV-3 ovarian, 100%; with OVCAR-3 ovarian, 107%; in the experiment with HS 578T breast it was 103%. The growth is 104% in the experiment on NCI/ADR-RES ovarian; 84.5% with T-47D breast; 118% in the experiment on BT-549 breast; 107% in the experiment on MDA-MB-435 melanoma; 99.3% in the experiment with SW-620 colon; 95.4% with MCF7 breast. Further, the growth in the experiment on HCT-116 colon is 98.4%; in the experiment with HCC-2998 colon it was 101%; in the experiment with KM12 colon it was 102%.
As for `Oc1[nH]c2ccccc2c1N=Nc1nnc2n1N=C(c1ccccc1)CS2`, the growth is 59.1% with OVCAR-8 ovarian; 101% in the experiment on OVCAR-5 ovarian; 89.8% with SK-OV-3 ovarian; 97.5% with IGROV1 ovarian; 88.4% in the experiment on OVCAR-3 ovarian; 72% with HS 578T breast. Moreover, the growth with NCI/ADR-RES ovarian is 105%; in the experiment with T-47D breast it was 64.3%; with BT-549 breast it was 72.8%; in the experiment on MDA-MB-435 melanoma, 93.8%; with SW-620 colon it was 106%; with MCF7 breast, 71.9%. Besides, the growth in the experiment on HCT-116 colon is 86.4%; in the experiment with HCC-2998 colon it was 81.3%; in the experiment with KM12 colon it was 95.2%.
In the case of `CCC1=C[C@]2(C3CC(=O)N(c4ccccc4)C3=O)CC(C(C)(C)C)C[C@@H]2[C@@H]2C(=O)N(c3ccccc3)C(=O)[C@H]12` (stereo partly drawn), the growth in the experiment with OVCAR-8 ovarian is 85.5%; in the experiment on OVCAR-5 ovarian, 88.7%; in the experiment on OVCAR-4 ovarian, 89.4%; in the experiment on SK-OV-3 ovarian, 88.6%; with OVCAR-3 ovarian, 86%; with HS 578T breast, 83%. Moreover, the growth was 91.3% in the experiment on NCI/ADR-RES ovarian; 70.5% in the experiment with T-47D breast; 86.5% in the experiment with BT-549 breast; 85.9% with MDA-MB-435 melanoma; 88.4% in the experiment with SW-620 colon; 80.7% in the experiment on MCF7 breast. Moreover, the growth in the experiment with HCT-116 colon is 68.1%; with HCC-2998 colon it was 103%; with KM12 colon it was 85.9%.
In the case of `CCN1C(=O)N(CC)C2C1NN=c1s/c(=C3\C(=O)N(CC(C)(C)C)c4ccccc43)c(=O)n12` (stereo not drawn), the growth with OVCAR-8 ovarian was 32.7%; in the experiment with OVCAR-5 ovarian, 51.1%; in the experiment on OVCAR-4 ovarian, 27.6%; with IGROV1 ovarian it was 24.1%; in the experiment on OVCAR-3 ovarian it was -18.4% (active); in the experiment with HS 578T breast, 18.9%. Further, the growth was 11.3% in the experiment with NCI/ADR-RES ovarian; 58.1% in the experiment with T-47D breast; 21.7% in the experiment with BT-549 breast; -21.3% (active) in the experiment on MDA-MB-435 melanoma; 42.8% with SW-620 colon; 20.2% in the experiment on MCF7 breast. For the same compound, the results for the growth in the experiment with HCT-116 colon, with HCC-2998 colon and in the experiment on KM12 colon were 7.62% (active), 26.7% and 17.6%, respectively.
Take `CN1C(=O)N(C)C2C1NN=c1s/c(=C\c3ccc(Cl)cc3Cl)c(=O)n12` (stereo not drawn): the growth is 27.2% with OVCAR-8 ovarian; 32.5% in the experiment with OVCAR-5 ovarian; 36.9% with OVCAR-4 ovarian; 16.4% in the experiment with IGROV1 ovarian; 3.93% (active) with OVCAR-3 ovarian; 23% with HS 578T breast. The growth in the experiment with NCI/ADR-RES ovarian is 14.9%; in the experiment with T-47D breast, 72.1%; with BT-549 breast, 17.4%; with MDA-MB-435 melanoma, -17% (active); in the experiment on SW-620 colon it was 27.8%; in the experiment with MCF7 breast it was 17.7%. The figures for the growth with HCT-116 colon, in the experiment with HCC-2998 colon and in the experiment on KM12 colon were 8.45% (active), 21.7% and 6.57% (active), respectively.
